Reference: the supplement of paper PMC11219838
A number with no mark means an inactive call.

Each molecule was assayed on Caenorhabditis elegans L1 (N2) (assay: survival and reproduction score of C. elegans L1 (0: 0-10 living worms, 1: 11-20, 2: 21-50, 3: >50, 4: overgrown) (score 0-4); higher = more worms, less nematicidal, active = 1 or less; extreme values may be limits of the assay). Details: 60 µM; 6 days; temperature: 20 °C.
In short: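 Worm survival and reproduction were recorded as an ordinal score of living worms per well, read under a dissection microscope. Each 96-well well held about 20 synchronized C. elegans N2 L1s with E. coli HB101 in liquid NGM and compound at 60 µM final (0.6% v/v DMSO), sealed and shaken at 200 rpm, 20 °C, for 6 days. Scores ranged from 0 (0–10 worms) to 4 (overgrown, starved) and were the mean of two biological replicates.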

Structure (SMILES)	survival and reproduction score
O=C(CSc1nnc(-c2ccncc2)o1)Nc1ccccc1Cl	4
Cc1ccccc1-c1noc(-c2ccc(F)cc2)n1	4
O=C(Nc1cccc(-c2noc(-c3cccnc3)n2)c1)c1cccs1	4
COc1ccc(-c2noc(COc3ccc(C)cc3C)n2)cc1	4
NC(=O)COc1ccccc1-c1nc(-c2ccccc2Cl)no1	4
COc1ccc(-c2noc(CSc3ccc(C)cc3)n2)cc1	4
Clc1ccc(-c2nc(-c3ccccc3Br)no2)cc1	3.5
Cc1cc(Br)ccc1OCc1nc(-c2cccnc2)no1	4
Cc1cc(C)cc(NC(=O)CSc2nnc(-c3ccccc3)o2)c1	4
Clc1ccc(OCc2nc(-c3ccc4c(c3)OCO4)no2)cc1	4
CC(=O)Nc1cccc(-c2nnc(SCc3ccc(F)cc3)o2)c1	4
Cc1ccc(SCc2nc(-c3cccnc3)no2)cc1	1.5
O=C(CSc1nnc(-c2ccncc2)o1)Nc1cc(Cl)cc(Cl)c1	4
COc1ccccc1-c1noc(-c2ccccc2C)n1	4
O=C(CSc1nnc(-c2ccco2)o1)Nc1cccc(Cl)c1Cl	4
Fc1cccc(Cl)c1CSc1nnc(-c2ccccc2)o1	4
COc1ccc(C(=O)CSc2nnc(-c3ccccc3)o2)cc1	4
CC(Oc1ccc(Br)cc1)c1nc(-c2ccncc2)no1 (stereo not drawn)	0 (active)
Fc1ccc(-c2noc(COc3ccccc3)n2)cc1	3.5

Structure (SMILES)	survival and reproduction score
CCCCCSc1nnc(-c2ccc(Cl)cc2Cl)o1	2
O=C(CSc1nnc(-c2ccccc2)o1)c1ccc(Br)cc1	4
Cc1ccccc1-c1noc(-c2ccccc2OCC(N)=O)n1	4
CCCc1ccc(-c2nc(-c3cccnc3)no2)cc1	0 (active)
Cc1cc(OCc2nc(-c3ccncc3)no2)ccc1Cl	4
CCOc1cc(C#N)ccc1OCc1nc(-c2cccs2)no1	4
COc1ccc(-c2nc(-c3ccccc3Cl)no2)cc1	4
Ic1cccc(-c2nc(-c3cccnc3)no2)c1	4
COc1ccccc1NC(=O)c1ccccc1-c1nc(-c2ccc(Cl)cc2)no1	4
O=C(CSc1nnc(-c2ccccc2Cl)o1)Nc1nccs1	4
COc1cccc(OCc2nc(-c3cccc(Br)c3)no2)c1	4
COc1ccc(OCc2nc(-c3ccccc3)no2)cc1	4
Cc1ccc(NC(=O)CSc2nnc(-c3ccccc3)o2)c(C)c1	4
COc1ccc(-c2noc(-c3cccc(Cl)c3)n2)cc1	4
Cc1cc(C)c(NC(=O)CSc2nnc(-c3ccc(Br)cc3)o2)c(C)c1	4
COc1ccc(-c2nc(C3CCCCC3)no2)cc1	4
Cc1ccc(-c2nc(-c3cccc(C(F)(F)F)c3)no2)cc1	3.5
Cc1ccc(OCc2nc(-c3ccncc3)no2)cc1C	4
COc1nc2ccc(C)cc2cc1-c1noc(-c2ccncc2)n1	4
